PubChem BioAssay AID1159580 (chemical genetic matrix, 2015)
Among all 5,500 compounds or so, about 2,000 (36%) were called active. Another 18% or so got no clear call; they are omitted. Cut-off read from the data, not from the text of the source: active = normalized growth mostly below about 0.91 (no sharp cut-off); inconclusive = no clear call, values can overlap the other calls; inactive = mostly above about 0.92. The list shows a part of the results.

Assay: chemical genetic growth profiling, strain panel (AID 1159580);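 note: tested at 20 µM; growth read once vehicle control cultures reached saturation at 30 °C; 1 = growth at the plate median or of vehicle wells; lower values mean less growth of the strain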
Conditions: growth OD

Measured: normalized growth

CC(=O)O[C@H]1C[C@@H](OC(C)=O)C(C)(C)C2CC(=O)[C@]3(C)C(CC[C@@]4(C)[C@H](C(=O)O)OC(=O)C5OC543)[C@]21C (stereo partly specified)
inactive: S. cerevisiae deletion strains, locus YJR066W, strain TOR1, active compounds read low 0.96 | S. cerevisiae deletion strains, locus YKL009W, strain mrt4, active compounds read low 0.996 | S. cerevisiae deletion strains, locus YKL068W, active compounds read low 0.988 | S. cerevisiae deletion strains, locus YKL085W, strain MDH1 (second series), active compounds read low 1 | S. cerevisiae deletion strains, locus YKL085W, strain MDH1, active compounds read low 1 | S. cerevisiae deletion strains, locus YKL160W, strain elf1, active compounds read low 0.99 | S. cerevisiae deletion strains, locus YKL190W, strain CNB1, active compounds read low 0.987 | S. cerevisiae deletion strains, locus YKR001C, strain vps1, active compounds read low 1.01 | S. cerevisiae deletion strains, locus YKR026C, strain gcn3, active compounds read low 1 | S. cerevisiae deletion strains, locus YKR091W, strain srl3, active compounds read low 0.978 | S. cerevisiae deletion strains, locus YLL001W, strain dnm1, active compounds read low 1 | S. cerevisiae deletion strains, locus YLL026W, active compounds read low 0.981 | S. cerevisiae deletion strains, locus YLL041C, strain sdh2, active compounds read low 0.989 | S. cerevisiae deletion strains, locus YLR027C, strain aat2, active compounds read low 1 | S. cerevisiae deletion strains, locus YLR039C, strain RIC1, active compounds read low 1.06 | S. cerevisiae deletion strains, locus YLR058C, strain SHM2, active compounds read low 0.985 | S. cerevisiae deletion strains, locus YLR102C, strain apc9, active compounds read low 1 | S. cerevisiae deletion strains, locus YLR113W, strain HOG1, active compounds read low 0.968 | S. cerevisiae deletion strains, locus YLR221C, strain rsa3, active compounds read low 1.01 | S. cerevisiae deletion strains, locus YLR258W, strain gsy2, active compounds read low 0.995 | S. cerevisiae deletion strains, locus YLR262C, strain YPT6 (second series), active compounds read low 0.978 | S. cerevisiae deletion strains, locus YLR262C, strain YPT6, active compounds read low 1.05 | S. cerevisiae deletion strains, locus YLR268W, strain sec22, active compounds read low 0.954 | S. cerevisiae deletion strains, locus YLR320W, strain mms22, active compounds read low 1.02 | S. cerevisiae deletion strains, locus YLR342W, strain FKS1 (second series), active compounds read low 0.972 | S. cerevisiae deletion strains, locus YLR342W, strain FKS1, active compounds read low 1.01 | S. cerevisiae deletion strains, locus YLR357W, strain rsc2, active compounds read low 1 | S. cerevisiae deletion strains, locus YLR370C, strain arc18, active compounds read low 0.981 | S. cerevisiae deletion strains, locus YLR371W, strain rom2, active compounds read low 0.985 | S. cerevisiae deletion strains, locus YLR384C, strain iki3, active compounds read low 0.998 | S. cerevisiae deletion strains, locus YLR418C, strain cdc73, active compounds read low 1.07 | S. cerevisiae deletion strains, locus YML016C, strain PPZ1, active compounds read low 0.976 | S. cerevisiae deletion strains, locus YML032C, strain rad52, active compounds read low 0.981 | S. cerevisiae deletion strains, locus YML120C, strain ndi1, active compounds read low 0.993 | S. cerevisiae deletion strains, locus YML124C, strain tub3, active compounds read low 0.989 | S. cerevisiae deletion strains, locus YMR058W, strain fet3, active compounds read low 0.982 | S. cerevisiae deletion strains, locus YMR078C, strain ctf18, active compounds read low 0.975 | S. cerevisiae deletion strains, locus YMR125W, strain sto1, active compounds read low 0.98 | S. cerevisiae deletion strains, locus YMR129W, active compounds read low 0.976 | S. cerevisiae deletion strains, locus YMR205C, strain PFK2, active compounds read low 1.01 | S. cerevisiae deletion strains, locus YMR223W, strain ubp8, active compounds read low 0.993 | S. cerevisiae deletion strains, locus YMR231W, strain pep5, active compounds read low 0.991 | S. cerevisiae deletion strains, locus YMR307W, strain GAS1, active compounds read low 0.984 | S. cerevisiae deletion strains, locus YNL067W, strain RPL9B, active compounds read low 1.04 | S. cerevisiae deletion strains, locus YNL071W, strain lat1, active compounds read low 1.01 | S. cerevisiae deletion strains, locus YNL128W, strain TEP1, active compounds read low 0.951 | S. cerevisiae deletion strains, locus YNL153C, strain GIM3, active compounds read low 1.02 | S. cerevisiae deletion strains, locus YNL183C, strain NPR1, active compounds read low 0.972 | S. cerevisiae deletion strains, locus YNL209W, strain ssb2, active compounds read low 0.982 | S. cerevisiae deletion strains, locus YNL233W, strain BNI4, active compounds read low 1.03 | S. cerevisiae deletion strains, locus YNL248C, strain rpa49, active compounds read low 0.964 | S. cerevisiae deletion strains, locus YNL250W, strain rad50, active compounds read low 0.993 | S. cerevisiae deletion strains, locus YNL271C, strain bni1, active compounds read low 0.996 | S. cerevisiae deletion strains, locus YNL298W, strain CLA4, active compounds read low 0.99 | S. cerevisiae deletion strains, locus YNL307C, strain MCK1, active compounds read low 0.999 | S. cerevisiae deletion strains, locus YNL322C, strain KRE1 (second series), active compounds read low 1.01 | S. cerevisiae deletion strains, locus YNR049C, strain mso1, active compounds read low 0.972 | S. cerevisiae deletion strains, locus YNR052C, strain pop2, active compounds read low 1.03 | S. cerevisiae deletion strains, locus YOL012C, strain htz1 0.975 | S. cerevisiae deletion strains, locus YOL147C, strain pex11, active compounds read low 0.992 | S. cerevisiae deletion strains, locus YOR001W, strain rrp6, active compounds read low 1.01 | S. cerevisiae deletion strains, locus YOR061W, strain CKA2, active compounds read low 0.964 | S. cerevisiae deletion strains, locus YOR069W, strain VPS5, active compounds read low 0.99 | S. cerevisiae deletion strains, locus YOR070C, strain gyp1, active compounds read low 1 | S. cerevisiae deletion strains, locus YOR080W, strain dia2, active compounds read low 0.983 | S. cerevisiae deletion strains, locus YOR083W, strain WHI5, active compounds read low 1.01 | S. cerevisiae deletion strains, locus YOR106W, strain vam3, active compounds read low 0.982 | S. cerevisiae deletion strains, locus YOR136W, strain idh2, active compounds read low 0.985 | S. cerevisiae deletion strains, locus YOR144C, strain elg1, active compounds read low 0.994 | S. cerevisiae deletion strains, locus YOR184W, strain ser1, active compounds read low 0.968 | S. cerevisiae deletion strains, locus YOR231W, strain MKK1, active compounds read low 1.02 | S. cerevisiae deletion strains, locus YOR265W, strain rbl2, active compounds read low 1 | S. cerevisiae deletion strains, locus YOR270C, strain vph1, active compounds read low 1.02 | S. cerevisiae deletion strains, locus YOR290C, strain snf2, active compounds read low 0.969 | S. cerevisiae deletion strains, locus YOR316C, strain cot1, active compounds read low 0.986 | S. cerevisiae deletion strains, locus YPL051W, strain arl3, active compounds read low 0.99 | S. cerevisiae deletion strains, locus YPL078C, strain atp4, active compounds read low 0.985 | S. cerevisiae deletion strains, locus YPL106C, strain sse1, active compounds read low 1 | S. cerevisiae deletion strains, locus YPL240C, strain hsp82, active compounds read low 0.993 | S. cerevisiae deletion strains, locus YPL256C, strain CLN2, active compounds read low 1.01 | S. cerevisiae deletion strains, locus YPR119W, strain clb2, active compounds read low 0.994 | S. cerevisiae deletion strains, locus YPR141C, strain kar3, active compounds read low 0.986 | S. cerevisiae deletion strains, locus YPR163C, strain tif3, active compounds read low 0.998 | S. cerevisiae deletion strains, locus YPR167C, strain met16, active compounds read low 0.988 | S. cerevisiae deletion strains, strain wtn01, active compounds read low 0.983 | S. cerevisiae strains, strain wild type, active compounds read low 0.974
